# Compound activity (PubChem BioAssay)
# Sampled rows, rich in hits. Any-hit rate of the full collection: about 0.92%.
# WRN inhibitor: inhibitors of human WRN helicase; WRN helicase unwinding, fluorescent forked duplex, kinetic; Potency, µM (highest dose often 114 µM), for the others: at the top dose activity change, negative = inhibition, hits mostly inhibitors; hit rate 0.46% among 360,000; AID 651768; further: nearly all actives have a fitted effect of over 55% in size
#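 Screening of the MLSMR collection measured strand separation of a quenched forked DNA duplex (100 nM) by 20 nM WRN with 2 mM ATP, all final. Compounds were preincubated with enzyme 15 min at room temperature.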
# BLM helicase inh: blocks DNA unwinding by human BLM helicase | P54132 | recombinant BLM DNA unwinding, fluorescence dequenching | Potency, µM (top dose mostly 56.1 µM), inactives show at the top dose activity change, negative = inhibition, usual class: inhibitors | hit rate 0.2% among 350,000 | AID 2528;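 further: plate controls were vehicle for no effect and no enzyme for full effect; nearly all actives have a fitted effect of over 35% in size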
# APEX1 inh: inhibitors of human APE1 endonuclease; P27695; AID 2517; recombinant APE1, TAMRA/BHQ-2 abasic DNA cleavage fluorescence; Potency, µM (top dose mostly 65.8 µM), for inactives: at the highest dose activity change, negative = inhibition, usual class: inhibitors; hit rate 0.35% among 350,000;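 further: plate controls were vehicle for no effect and reference inhibitor for full effect; nearly all actives have a fitted effect of over 55% in size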
#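 Substrate: short duplex with […] THF abasic site, 5'-TAMRA and 3'-BHQ-2, 50 nM final. APE1 at 0.75 nM, preincubated 15 min RT with compound. Fluorescence increase from first to third read measured activity.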
# RECQ1 inh: blocks DNA unwinding by human RECQ1. P46063. Potency, µM (top dose mostly 57.3 µM), for inactives: at the top dose activity, negative = inhibition, hits mostly inhibitors. hit rate 0.54% among 240,000. RECQ1 DNA unwinding, red fluorescence kinetic read;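 further: plate controls were vehicle for no effect and no enzyme for full effect; nearly all actives have a fitted effect of over 30% in size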
#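 RECQ1T1 50 nM; forked duplex (20 bp + 30-nt ss tails) 200 nM, ATP 2 mM final; pH 8.0, 2 mM MgCl2, 2.5 ug/ml poly(dI-dC); 15 min compound preincubation; discontinuous kinetic read over 2 h at RT.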
# L3MBTL1 inh: inhibitors of human L3MBTL1 | Q9Y468 | AlphaScreen L3MBTL1–H3K9me1 peptide binding | hit rate 0.66% among 230,000 | Potency, µM (highest dose often 57.1 µM), inactives show at the highest dose activity, negative = inhibition, usual class: inhibitors; further: nearly all actives have a fitted effect of over 60% in size
# Target sequence (Q9Y468 whole entry, looked up): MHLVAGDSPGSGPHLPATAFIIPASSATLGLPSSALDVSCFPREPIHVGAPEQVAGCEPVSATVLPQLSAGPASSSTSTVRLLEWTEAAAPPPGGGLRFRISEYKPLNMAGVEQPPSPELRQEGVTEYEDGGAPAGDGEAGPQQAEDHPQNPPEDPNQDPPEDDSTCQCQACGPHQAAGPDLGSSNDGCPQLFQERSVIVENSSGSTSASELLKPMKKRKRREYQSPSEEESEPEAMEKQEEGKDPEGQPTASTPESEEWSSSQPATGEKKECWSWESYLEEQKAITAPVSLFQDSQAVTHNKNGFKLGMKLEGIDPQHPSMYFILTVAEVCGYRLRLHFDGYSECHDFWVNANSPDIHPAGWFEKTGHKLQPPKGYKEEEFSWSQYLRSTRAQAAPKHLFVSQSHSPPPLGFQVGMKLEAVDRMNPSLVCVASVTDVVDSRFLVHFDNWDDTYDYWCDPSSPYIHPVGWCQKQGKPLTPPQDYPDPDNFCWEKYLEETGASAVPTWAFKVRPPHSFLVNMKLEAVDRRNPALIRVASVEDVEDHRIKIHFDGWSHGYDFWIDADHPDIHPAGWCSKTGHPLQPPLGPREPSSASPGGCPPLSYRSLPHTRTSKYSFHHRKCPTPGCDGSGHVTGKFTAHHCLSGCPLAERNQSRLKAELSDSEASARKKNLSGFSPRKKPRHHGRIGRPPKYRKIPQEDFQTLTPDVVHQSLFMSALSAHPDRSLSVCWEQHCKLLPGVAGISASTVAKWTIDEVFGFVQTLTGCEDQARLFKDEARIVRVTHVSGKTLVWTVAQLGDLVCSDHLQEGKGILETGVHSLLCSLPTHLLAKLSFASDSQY
#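 L3MBTL1 (50 nM) pre-complexed 30 min with biotinylated H3(1-15)K9me1 peptide (75 nM), then compounds added for 30 min at room temperature; AlphaScreen streptavidin donor/nickel chelate acceptor beads (10 ug/mL final) read after 30 min dark incubation.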
# * hit, by the source's call; i = inactive; ? = inconclusive; · = no result given; ! = not confirmed by another sample; [ ] = remark or other dose. The call rests on the fitted dose curve; in most records, active means well fitted curve in the direction sought with a large enough effect; inconclusive means small, poorly fitted or top-dose-only effect, or another doubt; inactive means no such curve, though single readings can be large; an effect the other way counts as inactive or inconclusive. Unless noted, on the % scale 0 is the no-effect control and ±100 the full control effect; potency means the concentration at half of the fitted maximal effect.
SMILES,WRN inhibitor,BLM helicase inh,APEX1 inh,RECQ1 inh,L3MBTL1 inh
O=[N+]([O-])c1cc(N(CCO)CCO)ccc1NCCO,·,·,10%,3%,·
O=C(O)c1sccc1S(=O)(=O)Nc1ccc(Cl)cc1,·,5%,-3%,-8%,·
CCOC(=O)CC(NC(=O)N1CCC(CN2CCC(C)CC2)CC1)c1ccccc1 (stereo unspecified),·,1%,·,·,·
O=S(=O)(c1ccccc1)N1CCN(S(=O)(=O)c2ccccc2)c2ccccc21,-12%,·,·,·,·
S=c1[nH]nc(-c2cc(-c3ccccc3)n[nH]2)n1/N=C/c1c(Cl)cccc1Cl,?,-23%,-2%,-21%,-12%
CCN(CC)c1ccc(/C=C/c2ccc3ccc(OC)cc3[n+]2CC)cc1,56µM*,2%,1%,·,·
CN(C)S(=O)(=O)c1cccc(-c2nn(-c3ccccc3)cc2/C=C2\SC(=S)NC2=O)c1,50µM*,-28%,-5%,-7%,-16%
Cc1cc2cc3c(=O)[nH]c(=O)cc-3n(CC(O)C(O)C(O)CO)c2cc1C (stereo unspecified),56µM*,·,·,·,·
Oc1ccc(NCc2cccc(OCc3ccccc3)c2)cc1,22%,?,-11%,-10%,?
N#Cc1c(NC(=O)COC(=O)c2ccc(O)cc2O)sc2c1CCC2,-12%[11.6 µM],·,12µM*,·,?
Cc1c2oc3c(C)ccc(C(=O)N[C@@H]4C(=O)N[C@@H](C(C)C)C(=O)N5CCC[C@@H]5C(=O)N(C)CC(=O)N(C)[C@@H](C(C)C)C(=O)O[C@H]4C)c3nc-2c(C(=O)N[C@@H]2C(=O)N[C@@H](C(C)C)C(=O)N3CCC[C@@H]3C(=O)N(C)CC(=O)N(C)[C@@H](C(C)C)C(=O)O[C@H]2C)c(N)c1=O,·,-18%,?,2.8µM*,·
C=CCSC1=N/C(=C\c2ccc3c(c2)OCO3)C(=O)S1,-5%,-7%,13%,i,13%
CC(C)c1nnc(N2C(=O)c3oc4ccccc4c(=O)c3C2c2cccc(O)c2)s1 (stereo unspecified),·,-4%,·,·,·
Nc1nc2c(nc(Br)n2[C@@H]2O[C@H]3COP(=O)(O)O[C@H]3[C@@H]2O)c(=O)[nH]1,·,-1%,2%,-2%,·
CN(C)c1ccc(/C=C/c2cc[n+](C)cc2)cc1,79µM*,-7%,-6%,12%,·
CC1CCCCC1NC(=S)NC(=O)c1ccccc1Cl (stereo unspecified),-17%,·,-14%,·,4%
CC(C)(C=O)C1=CC(=O)c2ccccc2C1=O,50µM*,-16%,0%,-11%,-11%
Cc1cc(-c2csc(NC(=O)C3=COCCO3)n2)c(C)n1C,8%[11.6 µM],·,15%,·,-15%
CC1C(=NO)C(C)C(c2ccc(N(C)C)cc2)NC1c1ccc(N(C)C)cc1 (stereo unspecified),1%,-14%,-2%,-7%,25µM*
COc1ccc(-c2cnc(-c3cccnc3)o2)cc1,·,4%,-4%,1%,·
Cc1cc(-c2ccc(N=Nc3ccc4c(S(=O)(=O)O)cc(S(=O)(=O)O)c(N)c4c3O)c(C)c2)ccc1N=Nc1ccc2c(S(=O)(=O)O)cc(S(=O)(=O)O)c(N)c2c1O,·,11µM*!,2.5µM*,8.9µM*,·
O=C(NCCc1ccccc1)c1ccc2nc(-c3ccco3)c(-c3ccco3)nc2c1,?,7.1µM*,?,?,·
Cc1oc(C)c2c(=O)ccc3c(c12)OC(N)=C(C#N)C3c1ccc(F)cc1 (stereo unspecified),-34%,6%,1%,-4%,28µM*
CCOC(=O)c1ccc2c(c1)C1C=CCC1C(C(=O)O)N2 (stereo unspecified),·,28µM*,?,8.9µM*,3.2µM*
O=C(O)COc1ccccc1/C=N/NC(=O)c1cc(-c2ccccc2)nc2ccccc12,-20%,-2%,14%,28%,·
SMILES,WRN inhibitor,BLM helicase inh,APEX1 inh,RECQ1 inh,L3MBTL1 inh
COc1ccc2cc3[n+](cc2c1O)CCc1cc2c(cc1-3)OCO2,50µM*,·,·,·,·
Oc1c(Br)cc(/C=N/n2c(-c3ccccc3)n[nH]c2=S)c(Br)c1O,·,0.79µM*,0.42µM*,·,0.79µM*
COC(=O)c1ccc([C@H]2Nc3ccc(S(=O)(=O)Nc4ccc(C)cc4)cc3[C@H]3C=CC[C@H]32)cc1,·,-17%,·,·,·
CCC(=O)NC(c1cccs1)c1cc([N+](=O)[O-])c2cccnc2c1O (stereo unspecified),-30%,-16%,-2%,-4%,10µM*
CC(C)C[C@H](NC(=O)[C@H](CO)NC(=O)[C@@H]1CCCN1C(=O)[C@H](Cc1ccc(O)cc1)NC(=O)[C@H](CC(C)C)NC(=O)[C@H](CC(C)C)NC(=O)[C@@H]1CCCN1C(=O)[C@@H](NC(=O)[C@H](CO)NC(=O)[C@H](CO)NC(=O)[C@H](CO)NC(=O)[C@H](CO)NC(=O)[C@@H]1CCCN1C(=O)[C@@H](NC(=O)[C@@H](N)CO)C(C)C)[C@@H](C)O)C(=O)N[C@@H](C)C(=O)N[C@@H](CC(C)C)C(=O)N1CCC[C@H]1C(=O)N[C@@H](C)C(=O)N1CCC[C@H]1C(=O)O,·,5%,1%,10%,·
CC[N+](CC)(CC)CCOc1ccc(/C=C\c2ccccc2)cc1,·,40%,-2%,2%,·
CC1=C(/C=C/C(C)=C/C=C/C(C)=C\CO)C(C)(C)CCC1,·,·,8%,i,·
CCOc1ccc(C2C(C#N)=C(N)SC(N)=C2C#N)c(OCC)c1,-30%,0%,0%,-6%,-8%
COc1c2ccoc2nc2c(OC)c(O[C@@H]3O[C@H](C)[C@@H](O)[C@@H](O)[C@H]3O)ccc12,·,0%,-3%,-6%,·
Cc1ccc(NC(=S)c2nc3ccccc3[nH]2)c(C)c1,2%,0%,12%,4.5µM*,?
CC1(C)C(/C=C/C=C/C=C/C=C2\N(CCCCS(=O)(=O)O)c3ccc4ccccc4c3C2(C)C)=[N+](CCCCS(=O)(=O)[O-])c2ccc3ccccc3c21,45µM*,?,·,·,·
CC[C@H](C)[C@H](NC(=O)CNC(=O)[C@H](C)NC(=O)[C@H](C)N)C(=O)NCC(=O)N[C@H](C(=O)N[C@@H](CC(C)C)C(=O)N[C@H](C(=O)N[C@H](C(=O)O)C(C)C)[C@@H](C)O)[C@@H](C)CC,·,-3%,-2%,-8%,·
COc1cc(/C=C2\SC(=S)N(NC(=O)c3ccc(O)cc3)C2=O)ccc1O,28µM*,-13%,-16%,·,·
O=C(O)COc1ccc2ccccc2c1,·,-1%,-7%,-7%,·
O=C(O)Cc1ccc(NC(=O)c2ccc3c(c2)C(=O)N(Cc2ccco2)C3=O)cc1,40µM*,-11%,-3%,·,·
NC(N)=NCCC[C@H](N)C(=O)NCC(=O)N[C@@H](CC(=O)O)C(=O)N[C@@H](CO)C(=O)O,·,3%,-3%,-10%,·
